The source made the active and inactive calls.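 The calls were made as follows, unless noted: active = fluorescence slope higher than the sample average by over 3 SD (cut at about -0.22 in these data, passing the limit was not always enough); inactive = the rest.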
How the values were obtained:
[1] = inhibitors of TNFa-induced NFkB p65 translocation, primary screen, imaging, HUVEC, MLSMR starter and 10KST1 sets (AID 438;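 active = inhibition above 20% together with a positive visual image hit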;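 also: compound added about 3h40 before a 20 min TNFalpha stimulation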;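 as to inhibition: signal is the nuclear over cytoplasmic p65 intensity ratio per well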); settings: HUVEC TNFa-induced p65 nuclear translocation; cell count: measured here: nuclei count (cytotoxicity indicator), at 2.08 µM; inhibition: at 2 µM, stronger effect = higher value, 0% TNFa-plus-vehicle, 100% no-TNFa wells
[2] = reduction of polyQ htt aggregates in cells – imaging, exon1htt(103Q)mCFP cells, high-content imaging, primary screen (AID 483;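 active = visual image review flags a hit and inhibition of aggregation exceeds 20%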;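 also: compound exposure lasted 3 days before fixation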;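 as to nuclei count: percent of the per-plate median nuclei count of sample wells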); settings: exon1htt(103Q)mCFP cell line, aggregate imaging, at 2 µM; inhibition of aggregation: stronger effect = higher value; nuclei count: measured here: cell count, toxicity
[3] = endothelial E-selectin expression blockers – imaging, HUVEC, immunofluorescence, MLSMR starter and 10KST1 sets, primary screen (AID 487;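 active = visually confirmed hit in the image check and inhibition above 20%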;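 as to inhibition: signal is fraction of cell area covered by stained E-selectin grains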;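 as to nuclei count: 100% = median nuclei count of all wells on the same plate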); settings: HUVEC TNFalpha-induced E-selectin immunofluorescence imaging, at 2 µM; inhibition: stronger effect = higher value; nuclei count: measured here: cell number, toxicity
[4] = target: Voltage-gated potassium channel subunit beta-2 (Rattus norvegicus) (UniProt P62483); test: inhibitors of rat Kvbeta2 reductase activity – biochemical, NADPH fluorescence, primary screen (AID 622); settings: recombinant KvBeta, 4-cyanobenzaldehyde reduction, at 10 µM, stronger effect = higher value;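 also: slope of raw intensity against log time taken from 70 to 1610 s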
Sequence of Voltage-gated potassium channel subunit beta-2 (Rattus norvegicus) (P62483 whole entry, looked up): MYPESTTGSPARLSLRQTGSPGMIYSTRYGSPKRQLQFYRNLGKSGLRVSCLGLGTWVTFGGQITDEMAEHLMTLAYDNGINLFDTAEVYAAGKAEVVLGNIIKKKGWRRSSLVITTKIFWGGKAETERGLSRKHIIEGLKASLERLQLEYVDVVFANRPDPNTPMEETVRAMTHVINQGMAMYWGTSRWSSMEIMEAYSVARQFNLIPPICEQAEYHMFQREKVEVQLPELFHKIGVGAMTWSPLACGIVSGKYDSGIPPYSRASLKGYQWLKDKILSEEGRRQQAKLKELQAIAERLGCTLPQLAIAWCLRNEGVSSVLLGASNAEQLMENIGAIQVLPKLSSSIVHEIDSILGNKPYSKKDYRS

[5] = target: Voltage-gated potassium channel subunit beta-2 (Rattus norvegicus) (UniProt P62483); test: enhancers of rat Kvbeta2 NADPH turnover – biochemical, NADPH fluorescence, primary screen (AID 623;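 active = NADPH fluorescence slope more negative than the mean of all samples by about 3 SD, 99.7% confidence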;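 also: fluorescence intensity change per second fitted from 20 to 320 s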); settings: Recombinant KvBeta, NADPH fluorescence decrease slope, 10 min; at 10 µM; stronger effect = lower value
[6] = target: Alpha-2C adrenergic receptor (Homo sapiens) (UniProt P18825); test: compounds altering alpha2C-coupled GIRK flux – cell-based, HEK293 alpha2C/GIRK1/2, thallium flux, primary screen (AID 624;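 active = fluorescence slope after compound addition differing from the mean of all screened samples at 99.7% confidence, in either direction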;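 also: slope of fluorescence ratio to pre-addition baseline per second over 15 to 24 s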); settings: thallium flux BTC fluorescence, at 10 µM, actives lie on both sides
Sequence of Alpha-2C adrenergic receptor (Homo sapiens) (P18825 whole entry, looked up): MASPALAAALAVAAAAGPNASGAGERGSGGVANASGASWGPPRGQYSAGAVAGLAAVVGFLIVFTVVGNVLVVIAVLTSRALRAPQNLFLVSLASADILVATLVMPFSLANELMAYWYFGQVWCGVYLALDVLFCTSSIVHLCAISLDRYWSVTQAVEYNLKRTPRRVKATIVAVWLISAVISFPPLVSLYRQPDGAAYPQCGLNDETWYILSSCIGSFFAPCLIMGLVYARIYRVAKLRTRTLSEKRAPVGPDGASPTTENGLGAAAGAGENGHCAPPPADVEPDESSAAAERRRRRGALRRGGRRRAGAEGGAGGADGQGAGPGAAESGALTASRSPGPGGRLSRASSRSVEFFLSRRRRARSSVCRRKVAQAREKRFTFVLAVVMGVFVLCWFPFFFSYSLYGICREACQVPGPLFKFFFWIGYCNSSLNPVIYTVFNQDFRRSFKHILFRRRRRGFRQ

[7] = blockers of RIG-like receptor reporter activation – cell-based, Sendai virus stimulus, luciferase, 10K MLSCN set, TLR/RLR signaling modifier project, primary screen (AID 602276;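 active = inhibition at or above 50% at 10 µM; inactive = inhibition below 50%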;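 also: firefly luciferase from ISG56 promoter only with Renilla not read in this screen; 0% = Sendai virus plus DMSO and 100% = medium plus DMSO without virus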); settings: HEK293 RL24 IRF3 luciferase reporter, at 10 µM, stronger effect = higher value
[8] = TLR3 IRF3 reporter activation blockers – cell-based, poly I:C stimulus, luciferase, 10K MLSCN set, primary screen (AID 602277;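 active = inhibition of the reporter signal at or above 50%; inactive = inhibition below 50%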); settings: HEK293-TLR3 RL24 IRF3 luciferase reporter, at 10 µM, stronger effect = higher value

Row | Structure (SMILES) | cell count [1] | inhibition [1] | inhibition of aggregation [2] | nuclei count [2] | inhibition [3] | nuclei count [3] | fluorescence slope [4] | NADPH fluorescence slope [5] | slope [6] | inhibition [7] | inhibition [8]
1 | Cc1cccc(NC(=O)CCN2CCN(C/C=C/c3ccccc3)CC2)c1 | 727 | 4.3% (inactive) | 4.2% (inactive) | 98.6% | 15.3% (inactive) | 104% | -0.511 (inactive) | -2.6e-05 (inactive) | 0.00628 (inactive) | 13.8% (inactive) | 6.07% (inactive)
2 | O=C(CCn1c(=O)oc2ccccc21)N1CCN(c2ccccc2Cl)CC1 | 570 | 3.9% (inactive) | -52.3% (inactive) | 22.3% | 26.9% (inactive) | 81.9% | -0.379 (inactive) | -2e-05 (inactive) | 0.0037 (inactive) | 49.8% (inactive) | 19.6% (inactive)
3 | CC1CCCN(C(=O)c2cc3c(-c4ccc(Cl)cc4)nn(C)c3s2)C1 (centres undefined) | 749 | -1.7% (inactive) | -30.1% (inactive) | 104% | -30.2% (inactive) | 111% | -0.607 (inactive) | -5.2e-06 (inactive) | 0.00725 (inactive) | 7.9% (inactive) | 45.2% (inactive)
4 | Cc1cc(C(F)(F)F)nc(SCC(=O)NC2=NC(=O)C(C)S2)n1 (centres undefined) | 370 | 6.1% (inactive) | 4.5% (inactive) | 109% | 19.6% (inactive) | 99% | -0.457 (inactive) | -1.9e-05 (inactive) | 0.00515 (inactive) | -20.9% (inactive) | -16.9% (inactive)
5 | COc1ccc(-n2c(Cc3cccn3C)nnc2SCC(=O)Nc2ccc(Cl)cc2)cc1 | 678 | -5.8% (inactive) | 8.1% (inactive) | 85% | -22.9% (inactive) | 119% | -0.567 (inactive) | -5e-06 (inactive) | 0.0052 (inactive) | 11.4% (inactive) | 23.2% (inactive)
6 | CCOc1ccc(S(=O)(=O)N2CCN(C(=O)c3cccn3C)CC2)cc1 | 431 | 2% (inactive) | -7.2% (inactive) | 95.6% | -88.3% (inactive) | 105% | -0.502 (inactive) | -9e-06 (inactive) | 0.00499 (inactive) | 13.9% (inactive) | 19.3% (inactive)
7 | Cc1onc(-c2c(Cl)cccc2Cl)c1C(=O)N1CCc2ccccc21 | 696 | -5.8% (inactive) | -0.7% (inactive) | 93.6% | -30.8% (inactive) | 92.5% | -0.47 (inactive) | -3.1e-05 (inactive) | 0.00899 (inactive) | 23.7% (inactive) | 23.2% (inactive)
8 | CN(C(=O)Cn1c(=O)n(CCCCC(=O)NC2CCCC2)c(=O)c2ccccc21)C1CCCCC1 | 347 | -1.2% (inactive) | -6.6% (inactive) | 107% | -15.5% (inactive) | 117% | -0.478 (inactive) | 1.3e-07 (inactive) | 0.00575 (inactive) | 16.4% (inactive) | 25.2% (inactive)
9 | CC1Cc2ccccc2N1C(=O)C12CCC(C)(C(=O)C1)C2(C)C (centres undefined) | 387 | -1.6% (inactive) | -6.9% (inactive) | 99.5% | -141% (inactive) | 116% | -0.544 (inactive) | -7.5e-05 (inactive) | 0.00468 (inactive) | -4.72% (inactive) | 1.25% (inactive)
10 | CCOC(=O)c1[nH]c(=O)c2ccccc2c1O | 367 | -3.9% (inactive) | 2.9% (inactive) | 96.9% | -0.2% (inactive) | 116% | -0.512 (inactive) | -1.7e-05 (inactive) | 0.00472 (inactive) | -11.9% (inactive) | -8.42% (inactive)
11 | Fc1ccc(-c2csc3nnc(SCc4cccnc4)n23)cc1 | 376 | 4.4% (inactive) | -9.6% (inactive) | 97.5% | -30% (inactive) | 116% | -0.312 (inactive) | -2.7e-05 (inactive) | 0.00572 (inactive) | 1.55% (inactive) | 20.4% (inactive)
12 | Cc1cc(C(=O)N2CCN(c3ncccn3)CC2)cs1 | 401 | -0.7% (inactive) | 4.3% (inactive) | 99% | 0.9% (inactive) | 110% | -0.591 (inactive) | -2.2e-05 (inactive) | 0.00264 (inactive) | 13.1% (inactive) | -6.87% (inactive)
13 | CCn1c(SCC(=O)N2CCOCC2)nc2c(c1=O)SC(C)C2 (centres undefined) | 298 | 9.4% (inactive) | 21.4% (inactive) | 89.2% | 20% (inactive) | 93.4% | -0.542 (inactive) | -3.5e-06 (inactive) | 0.00531 (inactive) | -5.39% (inactive) | 4.93% (inactive)
14 | O=C(CSc1nc2ccccc2s1)N1CCOCC1 | 330 | 0.5% (inactive) | -12.6% (inactive) | 105% | -38.9% (inactive) | 118% | -0.525 (inactive) | -1.9e-05 (inactive) | 0.00424 (inactive) | -27.4% (inactive) | -58.1% (inactive)

— PubChem BioAssay
